# In PubChem BioAssay (EPA / NIEHS):
# Records with an inconclusive call do not appear. Active and inactive are the calls of the source. The calls were made as follows: active = hit-call score of the fitted dose curve at least 0.9, where 1 is the maximum; inconclusive = response in the unintended direction; inactive = score below 0.9.
# What was measured:
# [1] = target: Estrogen receptor (Homo sapiens) (UniProt P03372); assay: ATG_hERa_XSP1: Attagene TRANS-FACTORIAL Multi-Species (XSP1) HepG2 Assay for human Estrogen Receptor (ESR1) (AID 2283780)
# Sequence of Estrogen receptor (Homo sapiens) (P03372 whole entry, looked up, the tested form may be a part): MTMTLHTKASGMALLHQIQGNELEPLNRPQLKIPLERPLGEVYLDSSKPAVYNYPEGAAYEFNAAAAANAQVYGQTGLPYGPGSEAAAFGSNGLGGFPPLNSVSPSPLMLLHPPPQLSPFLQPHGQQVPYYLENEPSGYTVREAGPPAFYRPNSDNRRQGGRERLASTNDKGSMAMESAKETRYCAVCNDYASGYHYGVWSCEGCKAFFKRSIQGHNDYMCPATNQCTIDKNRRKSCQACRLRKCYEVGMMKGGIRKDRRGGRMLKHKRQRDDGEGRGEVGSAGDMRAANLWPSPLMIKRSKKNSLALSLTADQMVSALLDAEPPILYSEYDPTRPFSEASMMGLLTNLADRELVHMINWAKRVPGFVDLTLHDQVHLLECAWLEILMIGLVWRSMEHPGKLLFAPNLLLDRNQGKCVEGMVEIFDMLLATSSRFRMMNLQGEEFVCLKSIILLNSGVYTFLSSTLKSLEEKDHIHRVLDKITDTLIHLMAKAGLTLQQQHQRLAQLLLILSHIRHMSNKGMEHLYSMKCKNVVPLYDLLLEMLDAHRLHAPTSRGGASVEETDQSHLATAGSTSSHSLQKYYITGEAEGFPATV
# Procedure, shortened: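 HepG2 cells transiently transfected with GAL4-UAS reporter units and chimeric NR-Gal4 constructs; 24 h after dosing, reporter mRNA quantified by RT-PCR and capillary electrophoresis. Medium contained 3 nM 6-alpha-fluorotestosterone; activity fitted as gain-of-signal versus DMSO.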
# [2] = system: turtle Estrogen Receptor (ESR1), gene 101933533; assay: ATG_trERa_XSP1: Attagene TRANS-FACTORIAL Multi-Species (XSP1) HepG2 Assay for turtle Estrogen Receptor (ESR1) (AID 2283781)
# Procedure, shortened: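 HepG2 cells transiently transfected with GAL4-UAS reporter units and chimeric NR-Gal4 constructs, dosed for 24 h with 3 nM 6-alpha-fluorotestosterone present. Reporter mRNA was quantified by RT-PCR, fluorescent labelling and capillary electrophoresis, with gain of signal fitted relative to DMSO.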
# [3] = system: turtle Androgen Receptor (AR), gene 101947425; assay: ATG_trAR_XSP1: Attagene TRANS-FACTORIAL Multi-Species (XSP1) HepG2 Assay for turtle Androgen Receptor (AR) (AID 2283786)
# Procedure, shortened: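 HepG2 cells transiently transfected with a turtle AR–GAL4 chimera and GAL4-UAS reporter, co-treated with 3 nM 6-alpha-fluorotestosterone for partial stimulation. Reporter mRNA is quantified at 24 h by RT-PCR and capillary electrophoresis, gain-of-signal versus DMSO.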
# [4] = target: Estrogen receptor beta (Homo sapiens) (UniProt Q92731); assay: ATG_hERb_XSP1: Attagene TRANS-FACTORIAL Multi-Species (XSP1) HepG2 Assay for human Estrogen Receptor (ESR2) (AID 2283788)
# Sequence of Estrogen receptor beta (Homo sapiens) (Q92731 whole entry, looked up, the tested form may be a part): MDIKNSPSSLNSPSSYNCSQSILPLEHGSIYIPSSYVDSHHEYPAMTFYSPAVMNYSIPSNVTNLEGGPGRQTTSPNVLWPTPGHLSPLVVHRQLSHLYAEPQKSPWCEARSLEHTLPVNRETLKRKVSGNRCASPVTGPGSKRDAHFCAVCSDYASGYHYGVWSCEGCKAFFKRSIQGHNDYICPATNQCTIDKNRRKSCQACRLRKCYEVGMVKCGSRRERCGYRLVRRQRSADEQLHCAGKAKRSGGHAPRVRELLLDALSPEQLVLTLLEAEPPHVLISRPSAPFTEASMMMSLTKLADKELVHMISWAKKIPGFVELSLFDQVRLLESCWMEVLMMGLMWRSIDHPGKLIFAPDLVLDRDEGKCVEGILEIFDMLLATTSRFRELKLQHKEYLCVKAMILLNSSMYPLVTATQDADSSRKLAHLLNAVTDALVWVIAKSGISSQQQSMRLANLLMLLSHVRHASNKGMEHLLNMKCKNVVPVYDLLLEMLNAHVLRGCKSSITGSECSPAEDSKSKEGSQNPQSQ
# Procedure, shortened: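 Read-out: reporter mRNA induction by RT-PCR, HpaI digestion and capillary electrophoresis fluorescence, fitted in positive direction relative to DMSO baseline. Human liver HepG2 cells expressing ERβ-Gal4 fusion, dosed 24 h, medium containing 3 nM 6-alpha-fluorotestosterone.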
# [5] = target: GAL4 Transcription Factor (Internal Marker), GAL4 (gene 855828) (UniProt P04386); assay: ATG_GAL4_XSP1: Attagene TRANS-FACTORIAL Multi-Species (XSP1) HepG2 Assay for GAL4 Transcription Factor (Internal Marker) (AID 2283789)
# Sequence of GAL4 Transcription Factor (Internal Marker), GAL4 (gene 855828) (P04386 whole entry, looked up, the tested form may be a part): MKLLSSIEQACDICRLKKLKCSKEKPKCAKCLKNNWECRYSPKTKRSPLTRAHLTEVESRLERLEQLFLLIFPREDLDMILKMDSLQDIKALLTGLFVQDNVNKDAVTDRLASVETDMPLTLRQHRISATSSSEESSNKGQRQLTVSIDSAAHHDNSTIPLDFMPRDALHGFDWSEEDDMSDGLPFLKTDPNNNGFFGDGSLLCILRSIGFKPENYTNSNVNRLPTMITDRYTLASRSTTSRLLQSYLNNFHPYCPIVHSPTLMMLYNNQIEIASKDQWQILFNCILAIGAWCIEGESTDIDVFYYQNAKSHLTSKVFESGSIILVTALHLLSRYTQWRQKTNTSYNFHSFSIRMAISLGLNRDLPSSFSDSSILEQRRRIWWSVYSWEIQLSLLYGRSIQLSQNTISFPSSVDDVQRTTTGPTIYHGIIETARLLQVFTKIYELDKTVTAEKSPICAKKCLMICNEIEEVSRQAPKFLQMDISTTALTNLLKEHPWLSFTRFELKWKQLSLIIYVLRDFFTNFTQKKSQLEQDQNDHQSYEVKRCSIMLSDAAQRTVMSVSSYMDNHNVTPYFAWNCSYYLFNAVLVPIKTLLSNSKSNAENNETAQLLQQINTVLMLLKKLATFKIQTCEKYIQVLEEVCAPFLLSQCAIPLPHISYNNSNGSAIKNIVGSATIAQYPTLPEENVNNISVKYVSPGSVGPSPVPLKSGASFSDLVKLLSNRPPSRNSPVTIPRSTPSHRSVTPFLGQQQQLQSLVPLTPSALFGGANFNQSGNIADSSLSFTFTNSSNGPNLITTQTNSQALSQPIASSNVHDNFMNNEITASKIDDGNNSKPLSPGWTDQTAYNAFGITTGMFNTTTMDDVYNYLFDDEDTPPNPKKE
# Procedure, shortened: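 HepG2 cells transiently transfected with multiplexed GAL4-UAS reporter units were exposed for 24 h with 3 nM 6-alpha-fluorotestosterone present. Reporter mRNA was quantified by RT-PCR, FAM labelling, HpaI digestion and capillary electrophoresis; background-control readout, gain-of-signal versus DMSO.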
# [6] = ATG_M_19_XSP1: Attagene TRANS-FACTORIAL Multi-Species (XSP1) HepG2 Assay for M19 Transcription Factor (Internal Marker) (AID 2283798)
# Procedure, shortened: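 HepG2 cells transiently transfected with multiplexed GAL4-UAS reporter units, dosed 24 h with 3 nM 6-alpha-fluorotestosterone present for partial AR stimulation. Reporter mRNA measured by RT-PCR with capillary electrophoresis; gain-of-signal fitted relative to DMSO.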
# [7] = ATG_M_32_XSP1: Attagene TRANS-FACTORIAL Multi-Species (XSP1) HepG2 Assay for M32 Transcription Factor (Internal Marker) (AID 2283799)
# Procedure, shortened: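 HepG2 cells transiently transfected with multi-species TRANS reporter units, dosed 24 h with 3 nM 6-alpha-fluorotestosterone present. Internal-marker reporter mRNA quantified by RT-PCR and capillary electrophoresis; positive-direction fit versus DMSO.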
# [8] = target: Peroxisome proliferator-activated receptor gamma (Homo sapiens) (UniProt P37231); assay: ATG_hPPARg_XSP1: Attagene TRANS-FACTORIAL Multi-Species (XSP1) HepG2 Assay for human Peroxisome Proliferator-activated Receptor gamma (PPARg) (AID 2283800)
# Sequence of Peroxisome proliferator-activated receptor gamma (Homo sapiens) (P37231 whole entry, looked up, the tested form may be a part): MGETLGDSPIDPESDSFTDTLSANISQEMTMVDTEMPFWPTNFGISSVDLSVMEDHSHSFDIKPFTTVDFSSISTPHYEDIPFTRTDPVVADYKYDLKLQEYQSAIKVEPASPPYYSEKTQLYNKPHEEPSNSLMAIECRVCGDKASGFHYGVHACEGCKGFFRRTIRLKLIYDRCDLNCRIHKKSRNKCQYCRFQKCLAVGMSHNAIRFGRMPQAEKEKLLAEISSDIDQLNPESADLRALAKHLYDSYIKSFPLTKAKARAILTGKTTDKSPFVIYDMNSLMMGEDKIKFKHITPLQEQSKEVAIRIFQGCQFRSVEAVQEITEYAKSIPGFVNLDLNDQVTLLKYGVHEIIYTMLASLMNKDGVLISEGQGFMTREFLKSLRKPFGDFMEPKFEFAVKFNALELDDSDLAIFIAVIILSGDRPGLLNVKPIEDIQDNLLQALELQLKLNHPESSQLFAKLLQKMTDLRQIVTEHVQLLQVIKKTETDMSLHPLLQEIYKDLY
# Procedure, shortened: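 HepG2 cells transiently transfected with GAL4-UAS reporter units carrying chimeric NR-Gal4 proteins; 3 nM 6-alpha-fluorotestosterone present. After 24 h dosing, reporter mRNA quantified by RT-PCR and capillary electrophoresis; gain of signal relative to DMSO.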
# [9] = system: zebrafish Peroxisome Proliferator-activated Receptor gamma (PPARg), gene 557037; assay: ATG_zfPPARg_XSP1: Attagene TRANS-FACTORIAL Multi-Species (XSP1) HepG2 Assay for zebrafish Peroxisome Proliferator-activated Receptor gamma (PPARg) (AID 2283801)
# Procedure, shortened: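 HepG2 cells transiently transfected with GAL4-UAS reporter units including a zebrafish PPARg–GAL4 chimera, dosed 24 h with 3 nM 6-alpha-fluorotestosterone present. Reporter mRNA quantified by RT-PCR, FAM labelling, HpaI digestion and capillary electrophoresis; induction versus DMSO.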
# [10] = target: mouse Peroxisome Proliferator-activated Receptor gamma (PPARg), Pparg (gene 19016) (UniProt P37238); assay: ATG_mPPARg_XSP1: Attagene TRANS-FACTORIAL Multi-Species (XSP1) HepG2 Assay for mouse Peroxisome Proliferator-activated Receptor gamma (PPARg) (AID 2283802)
# Sequence of mouse Peroxisome Proliferator-activated Receptor gamma (PPARg), Pparg (gene 19016) (P37238 whole entry, looked up, the tested form may be a part): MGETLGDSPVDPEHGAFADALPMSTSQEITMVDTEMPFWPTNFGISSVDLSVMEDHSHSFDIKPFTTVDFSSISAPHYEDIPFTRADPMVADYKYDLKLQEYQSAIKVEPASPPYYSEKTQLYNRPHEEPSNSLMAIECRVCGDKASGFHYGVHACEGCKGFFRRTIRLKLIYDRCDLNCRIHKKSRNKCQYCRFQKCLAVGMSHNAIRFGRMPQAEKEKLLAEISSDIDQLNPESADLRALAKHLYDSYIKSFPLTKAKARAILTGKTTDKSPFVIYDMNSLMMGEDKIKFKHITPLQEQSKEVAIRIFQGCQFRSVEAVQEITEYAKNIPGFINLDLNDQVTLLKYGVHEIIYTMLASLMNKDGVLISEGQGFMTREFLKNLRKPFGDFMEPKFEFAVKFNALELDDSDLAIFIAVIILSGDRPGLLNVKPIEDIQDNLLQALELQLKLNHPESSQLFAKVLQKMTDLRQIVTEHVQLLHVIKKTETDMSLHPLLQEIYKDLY
# Procedure, shortened: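 HepG2 cells transiently transfected with GAL4-UAS reporter units driven by mouse PPARg–GAL4 chimera; 3 nM 6-alpha-fluorotestosterone present. After 24 h dosing, reporter mRNA quantified by RT-PCR, fluorescent labelling and capillary electrophoresis; gain of signal versus DMSO.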
# [11] = target: Nuclear receptor subfamily 1 group I member 2 (Mus musculus) (UniProt O54915); assay: ATG_mPXR_XSP1: Attagene TRANS-FACTORIAL Multi-Species (XSP1) HepG2 Assay for mouse Pregnane X Receptor (PXR) (AID 2283803)
# Sequence of Nuclear receptor subfamily 1 group I member 2 (Mus musculus) (O54915 whole entry, looked up, the tested form may be a part): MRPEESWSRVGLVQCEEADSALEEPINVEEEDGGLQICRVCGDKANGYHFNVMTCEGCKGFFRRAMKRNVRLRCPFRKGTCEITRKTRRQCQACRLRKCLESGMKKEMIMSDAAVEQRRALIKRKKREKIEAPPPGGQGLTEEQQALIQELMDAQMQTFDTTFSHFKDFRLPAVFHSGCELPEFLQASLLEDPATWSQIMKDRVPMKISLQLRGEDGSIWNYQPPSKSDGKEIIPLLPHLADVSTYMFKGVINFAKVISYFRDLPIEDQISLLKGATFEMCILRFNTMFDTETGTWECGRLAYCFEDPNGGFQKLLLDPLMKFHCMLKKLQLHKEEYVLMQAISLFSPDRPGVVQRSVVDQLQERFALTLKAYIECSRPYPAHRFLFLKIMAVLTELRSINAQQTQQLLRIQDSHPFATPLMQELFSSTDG
# Procedure, shortened: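 Transiently transfected HepG2 cells expressing a receptor-Gal4 chimera drive a GAL4-UAS reporter; 3 nM 6-alpha-fluorotestosterone included. Reporter mRNA read 24 h post-dose by RT-PCR and capillary electrophoresis; gain of signal relative to DMSO.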
# [12] = system: turtle Thyroid Hormone Receptor, alpha (TRa), gene 101949057; assay: ATG_trTRa_XSP1: Attagene TRANS-FACTORIAL Multi-Species (XSP1) HepG2 Assay for turtle Thyroid Hormone Receptor, alpha (TRa) (AID 2283806)
# Procedure, shortened: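 HepG2 cells transiently transfected with GAL4-UAS reporter units and chimeric receptor-Gal4 constructs, with 3 nM 6-alpha-fluorotestosterone present. Reporter mRNA was quantified 24 h after dosing by RT-PCR, 6-FAM labelling and capillary electrophoresis; gain of signal versus DMSO.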
# [13] = ACEA_ER_AUC_viability: ACEA Biosciences xCELLigence Real-Time Cell Analysis on Estrogen Receptor Agonism for Viability (AID 2283782);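 also: continuous compound exposure with impedance area under curve over 80 h; hit means loss of impedance signal meaning reduced cell growth or viability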
# Procedure, shortened: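 T-47D human breast cells in phenol red-free RPMI1640 with 10% charcoal-stripped FBS were dosed with an 8-point 1:4 dilution series from 100 uM top final concentration, in duplicate. Impedance-based growth was followed for 80 h; AUC analysed versus DMSO.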
# [14] = ATG_M_06_XSP1: Attagene TRANS-FACTORIAL Multi-Species (XSP1) HepG2 Assay for M06 Transcription Factor (Internal Marker) (AID 2283790)
# Procedure, shortened: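 Transfected HepG2 multi-reporter system treated 24 h in the presence of 3 nM 6-alpha-fluorotestosterone. The M06 internal marker transcript was quantified by RT-PCR with capillary electrophoresis as a background control, and gain of signal was scored versus DMSO.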
# [15] = ATG_M_61_XSP1: Attagene TRANS-FACTORIAL Multi-Species (XSP1) HepG2 Assay for M61 Transcription Factor (Internal Marker) (AID 2283797)
# Procedure, shortened: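 HepG2 cells transiently transfected with multiplexed GAL4-driven reporter units, dosed 24 h with 3 nM 6-alpha-fluorotestosterone present. Reporter mRNA quantified by RT-PCR, 6-FAM labelling, HpaI digestion and capillary electrophoresis; internal-marker background control, gain of signal versus DMSO.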
# AR (gene 367) [16] = target: AR (gene 367) (UniProt P10275); assay: ACEA_AR_agonist_80hr: ACEA Biosciences xCELLigence Real-Time Cell Analysis on Androgen Receptor Agonism for Proliferation (AID 2283783);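 also: hits increase impedance growth signal above DMSO baseline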
# Sequence of AR (gene 367) (P10275 whole entry, looked up): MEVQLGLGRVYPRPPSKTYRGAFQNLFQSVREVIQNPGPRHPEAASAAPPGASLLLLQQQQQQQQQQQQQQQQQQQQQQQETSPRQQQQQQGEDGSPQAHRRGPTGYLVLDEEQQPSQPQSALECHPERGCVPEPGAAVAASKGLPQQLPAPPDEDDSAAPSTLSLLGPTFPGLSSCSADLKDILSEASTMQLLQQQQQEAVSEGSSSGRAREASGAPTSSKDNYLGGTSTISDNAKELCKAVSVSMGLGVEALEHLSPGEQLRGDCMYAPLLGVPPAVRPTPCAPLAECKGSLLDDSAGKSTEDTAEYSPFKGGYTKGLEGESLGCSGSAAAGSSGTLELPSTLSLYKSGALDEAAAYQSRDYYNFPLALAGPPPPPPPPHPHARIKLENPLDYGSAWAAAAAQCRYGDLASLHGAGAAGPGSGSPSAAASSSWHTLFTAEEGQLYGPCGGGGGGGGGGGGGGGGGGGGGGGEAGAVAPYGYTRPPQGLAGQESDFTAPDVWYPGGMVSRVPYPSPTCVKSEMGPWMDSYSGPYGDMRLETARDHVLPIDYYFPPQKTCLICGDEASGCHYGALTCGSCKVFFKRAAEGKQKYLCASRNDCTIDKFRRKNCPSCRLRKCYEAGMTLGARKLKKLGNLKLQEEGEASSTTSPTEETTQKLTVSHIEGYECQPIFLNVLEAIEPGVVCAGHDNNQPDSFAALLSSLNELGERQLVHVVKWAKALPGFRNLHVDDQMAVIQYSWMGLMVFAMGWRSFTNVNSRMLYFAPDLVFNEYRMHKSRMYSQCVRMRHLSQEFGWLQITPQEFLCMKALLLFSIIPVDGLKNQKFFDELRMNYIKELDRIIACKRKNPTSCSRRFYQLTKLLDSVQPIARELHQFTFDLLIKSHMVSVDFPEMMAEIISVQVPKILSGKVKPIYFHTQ
# Procedure, shortened: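 22Rv1 human prostate cancer cells were seeded after preconditioning in assay medium and monitored overnight, then dosed in an eight-point 1:4 dilution series from 100 uM (≤0.5% DMSO). Impedance-based growth was read at 80 h, gain-of-signal versus DMSO.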
# AR (gene 367) [17] = target: AR (gene 367) (UniProt P10275); assay: ACEA_AR_antagonist_80hr: ACEA Biosciences xCELLigence Real-Time Cell Analysis on Androgen Receptor Antagonism for Proliferation (AID 2283787);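 also: hits lower the impedance growth signal relative to DMSO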
# Procedure, shortened: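 Impedance readout (RT-CES), 80 h post-dose; loss-of-signal vs DMSO baseline. 22Rv1 cells in assay medium. Compounds: 8-pt 1:4 series, max 100 uM final, up to 0.5% DMSO; n = 2.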
smiles,measurement,setting,value
CC1(C)C(C=C(Cl)Cl)C1C(=O)OC(C#N)c1cccc(Oc2ccccc2)c1 (stereo not given),AC50,[1],1.45 µM (active)
same,outcome,[2],inactive
same,outcome,[3],inactive
same,AC50,[4],66.8 µM (active)
same,outcome,[5],inactive
same,outcome,[6],inactive
same,outcome,[7],inactive
same,AC50,[8],4.23 µM (active)
same,AC50,[9],3.54 µM (active)
same,AC50,[10],13.5 µM (active)
same,AC50,[11],0.579 µM (active)
same,outcome,[12],inactive
Cc1c(COC(=O)[C@@H]2[C@H](/C=C(\Cl)C(F)(F)F)C2(C)C)cccc1-c1ccccc1,AC50,[1],21.8 µM (active)
same,AC50,[2],19.8 µM (active)
same,outcome,[13],inactive
same,outcome,[3],inactive
same,AC50,[4],100 µM (active)
same,outcome,[14],inactive
same,outcome,[15],inactive
same,outcome,[6],inactive
same,outcome,[7],inactive
same,outcome,[8],inactive
same,AC50,[10],42.5 µM (active)
same,AC50,[11],2.23 µM (active)
same,outcome,[12],inactive
CNC(=O)N(C)c1nnc(C(C)(C)C)s1,outcome,[13],inactive
CCOP(=O)(OCC)Oc1nc(Cl)c(Cl)cc1Cl,AC50,[13],68.3 µM (active)
same,outcome,AR (gene 367) [16],inactive
same,AC50,AR (gene 367) [17],76 µM (active)
CC(C)=CC1C(C(=O)OCc2coc(Cc3ccccc3)c2)C1(C)C (stereo not given),AC50,[13],84 µM (active)
